Results from the supplement of paper PMC10338343.
± gives the standard deviation.

Tested on: EfPiwi piRISC loaded with L1MC piRNA (26 nt)
Test: pre-steady-state target cleavage rate (min^-1); auxiliary factor: 500 nM Ephydatia muelleri Gtsf1; guide: L1MC piRNA 5'p-UAACUAAAUACUAUGCAAGCUGUAGG; MIWI and MILI are mouse PIWI proteins and EfPiwi is from a freshwater sponge; tags in brackets are library labels; higher = faster piRNA-guided slicing of the target
Outline: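 The pre-steady-state cleavage rate was derived from a burst-and-steady-state fit of Cleave-'n-Seq data. For these assays, 1 nM active affinity-purified piRISC loaded with a single synthetic guide was mixed with […] a transcribed, DNA-blocked target RNA library in HEPES–potassium acetate buffer at 33 °C, with or without 500 nM GTSF1 partner protein, for 0–8 or 0–960 min. Sequencing counts of uncleaved targets were normalised to depth and to weakly complementary targets, and k3 was capped at 0.0001 min^-1 after three trials were pooled.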

**Q.** How did the “pre-steady-state target cleavage rate” value turn out when UCCUGGUACAGCUUGCAUAGUAUUUACGUUA was run?
**A.** Its value is 0.00346 ± 0.0025.

**Q.** How did the “pre-steady-state target cleavage rate” value turn out when UCCUGGAUGUCCCUGCAUAGUAUUUAGUUA was run?
**A.** Its value is 0.00326 ± 0.0026.

**Q.** With UCCUGGAACAGCUUGCAUUGUAAUUAGUUA as the sequence, how does the “pre-steady-state target cleavage rate” value read?
**A.** Its value is 0.00225 ± 0.0022.

**Q.** UCCUCCUACAGCUUGCAUAGUAUUAUGUAA was tested. Which “pre-steady-state target cleavage rate” value did it give?
**A.** The value was 0.00434 ± 0.0026.

**Q.** How did the “pre-steady-state target cleavage rate” value turn out when UCCUGGAUCAUCUUGCAUAGUAUUUAGUUA was run?
**A.** The value was 0.101 ± 0.023.

**Q.** Which “pre-steady-state target cleavage rate” value does the source give for UCCUGGAUCAGCUUGCAAAGUAUUUAGUAA here?
**A.** The value was 0.00607 ± 0.0027.

**Q.** Which “pre-steady-state target cleavage rate” value does the source give for UCCUGCUACAGCUUGCAUAGUAUUAAGAAA here?
**A.** Its value is 0.00481 ± 0.0021.

**Q.** How did the “pre-steady-state target cleavage rate” value turn out when UCCUGGAUGUCGAACCAGAGUAUUUAGUUA was run?
**A.** Its value is under 0.0001.

**Q.** For UCCUGCUACAGCUUCCAUAGUAUUUAGAUA, which “pre-steady-state target cleavage rate” value is on record?
**A.** Its value is 0.00303 ± 0.00093.

**Q.** UCCUCCUACAGCUUGCAUAGUAAUUAGUUA was tested. Which “pre-steady-state target cleavage rate” value did it give?
**A.** Its value is 0.0117 ± 0.0045.

**Q.** Which “pre-steady-state target cleavage rate” value does the source give for UCCUGGAACAGCGUGCAUAGUAUUUAGUUA here?
**A.** The value was 0.0168 ± 0.005.

**Q.** With UCCUCCUAGAGCUUGCAUAGUAUAUAGUUA as the sequence, how does the “pre-steady-state target cleavage rate” value read?
**A.** Its value is 0.00597 ± 0.0022.

**Q.** UCCUGCUACUCCUUGCAUAGUAUUUAGUAA was tested. Which “pre-steady-state target cleavage rate” value did it give?
**A.** The value was 0.00443 ± 0.003.

**Q.** How did the “pre-steady-state target cleavage rate” value turn out when UCCUGGAUGUGCUUGCAUAGCAUUUAGUUA was run?
**A.** Its value is 0.00505 ± 0.0018.

**Q.** How did the “pre-steady-state target cleavage rate” value turn out when UCCUCCUACAGGUUGGAUAGUAUUUAGUUA was run?
**A.** The value was 0.0118 ± 0.0028.

**Q.** Which “pre-steady-state target cleavage rate” value does the source give for UCCUGCUCAGCUUGCAUAGUAUUUAGUUA here?
**A.** The value was 0.065 ± 0.015.

**Q.** Which “pre-steady-state target cleavage rate” value does the source give for UCCUGGUACAGCUUCCAUAGUAUUUAGAAA here?
**A.** Its value is 0.00336 ± 0.0013.

**Q.** How did the “pre-steady-state target cleavage rate” value turn out when UCCUGGAUGUCGAACCAUUGUAUUUAGUAA was run?
**A.** The value was under 0.0001.

**Q.** With UCCUGCUACAGCUUGCAUAGUAAUUAGAUA as the sequence, how does the “pre-steady-state target cleavage rate” value read?
**A.** Its value is 0.00345 ± 0.0018.

**Q.** Which “pre-steady-state target cleavage rate” value does the source give for UCCUGGAUGUCGAACGUAUCUAUGUAGUUA here?
**A.** Its value is under 0.0001.

**Q.** Which “pre-steady-state target cleavage rate” value does the source give for UCCUGCUACAGCAUGCAAAGUAUUUAGUUA here?
**A.** The value was 0.00845 ± 0.0025.

**Q.** UCCUGCUACAGCUUGCAUAGUAUGUAGUUA was tested. Which “pre-steady-state target cleavage rate” value did it give?
**A.** The value was 0.00311 ± 0.0014.

**Q.** Which “pre-steady-state target cleavage rate” value does the source give for UCCUGGAUGUCGAAGGAUACUAUUUAGUUA here?
**A.** Its value is under 0.0001.

**Q.** With UCCUGGAUGAGCUUGCAUAGUAAUUACAAA as the sequence, how does the “pre-steady-state target cleavage rate” value read?
**A.** Its value is 0.00446 ± 0.0034.

**Q.** Which “pre-steady-state target cleavage rate” value does the source give for UCCUGGAACAGCUUGCAUAGUAUUUAGUGA here?
**A.** Its value is 0.00437 ± 0.002.

**Q.** Which “pre-steady-state target cleavage rate” value does the source give for UCCUGGAUGUCCUUGCAUAGUAUUUGGUUA here?
**A.** Its value is 0.00366 ± 0.0027.

**Q.** For UCCUCCUACAGCUUGCAUAGUAUUAUGAAA, which “pre-steady-state target cleavage rate” value is on record?
**A.** Its value is 0.00358 ± 0.0025.

**Q.** How did the “pre-steady-state target cleavage rate” value turn out when UCCUGGAUGUCGAACGUAAUUAUUUAGUUA was run?
**A.** The value was under 0.0001.

**Q.** With UCCUGGAUGUCGAACGAUACGUAUUUAGUUA as the sequence, how does the “pre-steady-state target cleavage rate” value read?
**A.** The value was under 0.0001.

**Q.** How did the “pre-steady-state target cleavage rate” value turn out when UCCUGGAUGUCGAACCAUAGUAUUUACGUUA was run?
**A.** The value was under 0.0001.

**Q.** How did the “pre-steady-state target cleavage rate” value turn out when UCCUCCUACACGCUUGCAUAGUAUUUAGUUA was run?
**A.** The value was 0.00856 ± 0.003.

**Q.** UCCUGCUACAGCUUGCAUAGUAUAAUGUAA was tested. Which “pre-steady-state target cleavage rate” value did it give?
**A.** The value was 0.00248 ± 0.002.

**Q.** UCCUGGAUCAGCUUCCAUAGUAUUUAGAUA was tested. Which “pre-steady-state target cleavage rate” value did it give?
**A.** Its value is 0.00231 ± 0.0018.

**Q.** With UCCUGCUACAGCUUGCAUAGUAUUAUCUUA as the sequence, how does the “pre-steady-state target cleavage rate” value read?
**A.** Its value is 0.00653 ± 0.0042.

**Q.** Which “pre-steady-state target cleavage rate” value does the source give for UCCUCCGUACAGCUUGCAUAGUAUUUAGUUA here?
**A.** Its value is 0.0578 ± 0.018.

**Q.** Which “pre-steady-state target cleavage rate” value does the source give for UCCUGGAUGAGCUUGAAUAGUAUUUAGUUA here?
**A.** The value was 0.00419 ± 0.0027.

**Q.** UCCUGGAUGUCGAACGUAUCUAUUAUCUUA was tested. Which “pre-steady-state target cleavage rate” value did it give?
**A.** The value was under 0.0001.

**Q.** How did the “pre-steady-state target cleavage rate” value turn out when UCCUGGAUGUCGAACCAUAGUAUUAAGUUA was run?
**A.** The value was under 0.0001.

**Q.** Which “pre-steady-state target cleavage rate” value does the source give for UCCUGGAACAGCUUGCAAAGUAUUUAGUUA here?
**A.** The value was 0.0333 ± 0.0089.

**Q.** UCCUGGAUGUCGAACGUUACAAUUUAGUUA was tested. Which “pre-steady-state target cleavage rate” value did it give?
**A.** Its value is under 0.0001.
